A short description of assay [1]: APR_HepG2_P-H2AX_72hr: Apredica 72-hour HepG2 Assay for H2AX Phosphorylation (AID 2282916).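 Note: phospho-histone H2A.x immunostain intensity per cell marking DNA damage.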 Conditions: imaging, actives raise or lower the signal. The procedure, abridged: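 Human hepatoma HepG2 cells are dosed across ten concentrations (0.39 to 200 uM, 0.5% v/v DMSO) and incubated 72 hr. Phospho-histone H2A.x is then detected by antibody staining alongside c-Jun and Hoechst, and quantified by automated fluorescence imaging.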

Assay [2] in a line: APR_HepG2_MitoMembPot_72hr: Apredica 72-hour HepG2 Assay for Mitochondrial Membrane Potential (AID 2282917). Conditions: imaging, actives raise or lower the signal. The procedure, abridged:
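Membrane potential read by MitoTracker Red CMXRos (250 nM, 30 min, pre-fixation) fluorescence imaging of HepG2 after 72 hr exposure. Ten concentrations, 0.39–200 uM, duplicate wells, 0.5% DMSO; fitted in both directions against DMSO baseline.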

The nature of assay [3]: APR_HepG2_MitoticArrest_72hr: Apredica 72-hour HepG2 Assay for Mitotic Arrest (AID 2282918). The note with it: high-content imaging, actives raise or lower the signal. The procedure, abridged:
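HepG2 cells treated 72 h at 0.39–200 uM, 0.5% DMSO final; formaldehyde-fixed, stained with Hoechst 33342 and phospho-histone H3 antibody, imaged by high-content fluorescence; bidirectional fit versus DMSO.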

Assay [4] in a line: APR_HepG2_MicrotubuleCSK_72hr: Apredica 72-hour HepG2 Assay for Microtubule CSK Stabilty (AID 2282919). The note with it: HepG2 microtubule cytoskeleton, high-content imaging, actives raise or lower the signal. In short, it runs like this: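 High-content imaging of alpha-tubulin staining in fixed HepG2 cells after 72 hr treatment with ten concentrations from 0.39 to 200 uM (0.5% DMSO). Fitting was bidirectional against DMSO; taxol served as positive control.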

A short description of assay [5]: APR_HepG2_P-H2AX_24hr: Apredica 24-hour HepG2 Assay for H2AX Phosphorylation (AID 2282920). Conditions: high-content imaging, actives raise or lower the signal. In short, it runs like this: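 HepG2 cells dosed 24 h at 0.39–200 uM (10 points, duplicate, 0.5% DMSO final). Formaldehyde-fixed and permeabilized, then immunostained for phospho-H2A.x with Hoechst. Fluorescence quantified by high-content imaging, fitted bidirectionally versus DMSO.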

Assay [6] can be described thus: APR_HepG2_StressKinase_72hr: Apredica 72-hour HepG2 Assay for Stress Kinase (AID 2282921). Conditions: HepG2 stress kinase (phospho-c-Jun) imaging, actives raise or lower the signal. In short, it runs like this:
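After a 72 h compound treatment spanning 0.39 to 200 uM, formaldehyde-fixed cells are labelled for phosphorylated c-Jun and nuclei, imaged by automated fluorescence microscopy, and activity is fitted in both directions relative to DMSO controls.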

Assay [7] can be described thus: APR_HepG2_StressKinase_24hr: Apredica 24-hour HepG2 Assay for Stress Kinase (AID 2282922). The note with it: HepG2 stress kinase (phospho-c-Jun) imaging, actives raise or lower the signal. The procedure, abridged:
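High-content imaging of phospho-c-Jun immunofluorescence in fixed, permeabilized HepG2 cells after 24 h dosing. Ten concentrations, 0.39 to 200 uM, run in duplicate at 0.5% v/v DMSO; gain or loss of signal versus DMSO.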

Assay [8] is described as follows: APR_HepG2_p53Act_72hr: Apredica 72-hour HepG2 Assay for p53 Activation (AID 2282923).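 Note: average cellular p53 protein immunofluorescence intensity in HepG2 cells.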 The note with it: high-content imaging, actives raise or lower the signal. The procedure, abridged:
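Imaging-based endpoint: after 72 hr compound exposure (up to 200 uM, 0.5% DMSO), fixed and permeabilized monolayers were labelled with anti-p53 antibody and imaged; signal change in either direction was fitted relative to DMSO controls.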

The nature of assay [9]: APR_HepG2_MitoMass_72hr: Apredica 72-hour HepG2 Assay for Mitochondrial Mass (AID 2282924).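 Note: MitoTracker Red CMXRos stain intensity per cell imaged as mitochondrial mass.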 The note with it: high-content imaging, actives raise or lower the signal. In short, it runs like this:
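Readout is imaged MitoTracker Red (250 nM, 30 min, pre-fixation) signal, fitted bidirectionally against DMSO baseline. Human HepG2 liver cells received compound 0.39–200 uM in duplicate for 72 hr, final DMSO 0.5%.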

Assay [10] is described as follows: APR_HepG2_NuclearSize_72hr: Apredica 72-hour HepG2 Assay for Nuclear Size (AID 2282925). The note with it: high-content imaging, actives raise or lower the signal. The procedure, abridged: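 Nuclear size was read by high-content imaging of Hoechst 33342 stain after formaldehyde fixation. Compounds ran 72 h on HepG2 at 0.39 to 200 uM, with final DMSO 0.5% v/v. Curves fitted both directions relative to DMSO control.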

Assay [11] can be described thus: ATG_CRE_CIS: Attagene CIS-FACTORIAL HepG2 Assay for human cAMP Responsive Element (CRE) binding protein 3 (AID 2282926). The note with it: HepG2 CRE cis-reporter, Attagene multiplexed mRNA; actives raise or lower the signal. The procedure, abridged:
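Induced reporter mRNA from a CRE cis element, measured in HepG2 among many multiplexed units at 24 h. Detection used RT-PCR plus capillary electrophoresis of fluorescent fragments; DMSO served as negative control.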

For assay [12], the target named is CCAAT/enhancer-binding protein beta (Homo sapiens) (UniProt P17676). In words: ATG_C_EBP_CIS: Attagene CIS-FACTORIAL HepG2 Assay for human CCAAT/Enhancer Binding Protein (C/EBP) beta (AID 2282927). Conditions: HepG2 Attagene cis-factorial transcription factor reporter; actives raise or lower the signal. The procedure, abridged: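 Endogenous transcription factor activity in human liver HepG2 cells is inferred from induction of a CEBPB-linked reporter mRNA. Exposure lasts 24 h; activity is fitted in both directions relative to DMSO.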

Assay [13] in a line: ATG_CMV_CIS: Attagene CIS-FACTORIAL HepG2 Assay for human CMV (Internal Marker) (AID 2282928).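 Note: endpoint acts as a background internal control marker rather than a target.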 The note with it: HepG2 CMV promoter reporter, transcription factor profiling; actives raise or lower the signal. The procedure, abridged:
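Bidirectional fits against DMSO are applied to reporter mRNA, read by RT-PCR with capillary electrophoresis, from HepG2 cells exposed 24 h. The endpoint serves as an internal CMV background marker within the cis-factorial reporter panel.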

In assay [14] the target is Aryl hydrocarbon receptor (Homo sapiens) (UniProt P35869). The assay is described as follows: ATG_Ahr_CIS: Attagene CIS-FACTORIAL HepG2 Assay for human Aryl Hydrocarbon Receptor (Ahr) (AID 2282930). The note with it: HepG2 AhR cis-factorial reporter transcription; actives raise or lower the signal. The procedure, abridged:
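Transient MRTU transfection of HepG2 → 24 h compound exposure → total RNA, oligo(dT) RT → PCR, 6-FAM extension, HpaI cut → CE fluorescence. DMSO = baseline; bidirectional curve fit.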

Assay [15] can be described thus: ATG_AP_2_CIS: Attagene CIS-FACTORIAL HepG2 Assay for human Activator Protein 2 (AP-2) (AID 2282932). The note with it: HepG2 AP-2 cis-reporter, Attagene transcription factor profiling; actives raise or lower the signal. The procedure, abridged: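 Endogenous transcription factor activity is reported through transfected multiplex reporter constructs in HepG2, after 24 h of compound exposure. Transcripts were quantified by RT-PCR and capillary electrophoresis of fluorescent fragments. Bidirectional fit against DMSO.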

Assay [16] in a line: ATG_BRE_CIS: Attagene CIS-FACTORIAL HepG2 Assay for human Bone Morphogenetic Protein (BMP) Response Element (BRE) (AID 2282933). The note with it: HepG2 BMP response element reporter, Attagene transcription factor profiling; actives raise or lower the signal. In short, it runs like this:
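HepG2 cells transiently transfected with CIS reporter units (endogenous TF activity, BMP response element), dosed 24 h. Reporter mRNA quantified by RT-PCR, fluorescent labelling and capillary electrophoresis; bidirectional fit vs DMSO baseline.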

Assay [17] has as its target Retinoic acid receptor alpha (Homo sapiens) (UniProt P10276). In words: ATG_DR5_RAR_CIS: Attagene CIS-FACTORIAL HepG2 Assay for human Retinoic Acid Receptor Alpha (RARE), DR5 submotif (AID 2282934).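 For AC50: reporter responds to endogenous RAR alpha beta and gamma in HepG2 not RARA alone.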 The note with it: HepG2 Attagene cis-factorial RARE DR5 reporter, mRNA; actives raise or lower the signal. In short, it runs like this:
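Transient MRTU transfection of HepG2; 24 h compound treatment; TriZol RNA, oligo(dT) RT, PCR, FAM labelling, capillary electrophoresis. Bidirectional fit vs DMSO. Endogenous TF activity at DR5 RARE.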

Assay [18] addresses Transcription factor E2F1 (Homo sapiens) (UniProt Q01094). In words: ATG_E2F_CIS: Attagene CIS-FACTORIAL HepG2 Assay for human E2F Transcription Factor 1 (AID 2282935). The note with it: HepG2 Attagene cis-reporter, E2F reporter RNA transcripts; actives raise or lower the signal. In short, it runs like this:
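Gain or loss of reporter transcript, fitted against DMSO, reflects E2F1-driven transcription. Transiently transfected HepG2 dosed 24 h before RNA isolation. Quantified by fluorescent RT-PCR products separated by capillary electrophoresis.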

The nature of assay [19]: ATG_DR4_LXR_CIS: Attagene CIS-FACTORIAL HepG2 Assay for human Liver X Receptor (LXR), DR4 submotif (AID 2282929). The note with it: HepG2 Attagene DR4 cis-reporter, mRNA transcription; actives raise or lower the signal. The procedure, abridged: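 Transiently transfected HepG2 liver cells; cis-regulated reporters; 24 h dosing. RT-PCR plus CE read-out of reporter mRNA. DMSO baseline, bidirectional curve fitting.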

Assay [20] in a line: ATG_AP_1_CIS: Attagene CIS-FACTORIAL HepG2 Assay for human Activator Protein 1 (AP-1) (AID 2282931). The note with it: HepG2 Attagene cis-factorial AP-1 reporter mRNA; actives raise or lower the signal. The procedure, abridged:
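We transfected HepG2 cells transiently with a set of cis-regulated reporter transcription units, dosed them for 24 h, and quantified reporter mRNA via RT-PCR and capillary electrophoresis, scoring gain or loss of signal relative to DMSO.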

Structures are written as SMILES. The source made the active and inactive calls. Rule for the calls: active = hit-call score of the fitted dose curve at least 0.9, where 1 is the maximum; inactive = score below 0.9.

Retinoic acid receptor alpha (Homo sapiens), sequence (P10276 whole entry, looked up): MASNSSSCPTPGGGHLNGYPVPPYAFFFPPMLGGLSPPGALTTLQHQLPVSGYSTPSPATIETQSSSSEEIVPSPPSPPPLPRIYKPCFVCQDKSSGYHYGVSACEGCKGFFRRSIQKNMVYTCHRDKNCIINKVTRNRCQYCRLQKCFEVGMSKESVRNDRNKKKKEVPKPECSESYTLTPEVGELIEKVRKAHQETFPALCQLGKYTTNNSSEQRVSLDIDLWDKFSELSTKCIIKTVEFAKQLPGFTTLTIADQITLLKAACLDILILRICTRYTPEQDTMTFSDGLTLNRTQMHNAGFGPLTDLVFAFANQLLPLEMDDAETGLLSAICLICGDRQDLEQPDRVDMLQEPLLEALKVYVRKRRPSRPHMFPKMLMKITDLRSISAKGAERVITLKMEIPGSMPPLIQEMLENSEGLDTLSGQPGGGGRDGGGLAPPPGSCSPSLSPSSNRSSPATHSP
Transcription factor E2F1 (Homo sapiens), sequence (Q01094 whole entry, looked up): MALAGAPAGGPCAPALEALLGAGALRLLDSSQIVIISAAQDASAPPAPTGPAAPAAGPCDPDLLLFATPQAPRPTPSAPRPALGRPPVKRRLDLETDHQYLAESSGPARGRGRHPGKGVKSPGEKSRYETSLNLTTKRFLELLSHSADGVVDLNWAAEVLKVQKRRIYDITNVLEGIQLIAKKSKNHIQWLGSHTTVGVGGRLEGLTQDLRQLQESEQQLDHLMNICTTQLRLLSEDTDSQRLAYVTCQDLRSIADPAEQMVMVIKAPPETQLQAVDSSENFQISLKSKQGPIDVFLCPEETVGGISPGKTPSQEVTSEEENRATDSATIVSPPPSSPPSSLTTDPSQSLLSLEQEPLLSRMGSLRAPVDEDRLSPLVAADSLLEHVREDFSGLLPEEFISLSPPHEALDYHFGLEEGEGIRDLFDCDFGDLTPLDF
Aryl hydrocarbon receptor (Homo sapiens), sequence (P35869 whole entry, looked up): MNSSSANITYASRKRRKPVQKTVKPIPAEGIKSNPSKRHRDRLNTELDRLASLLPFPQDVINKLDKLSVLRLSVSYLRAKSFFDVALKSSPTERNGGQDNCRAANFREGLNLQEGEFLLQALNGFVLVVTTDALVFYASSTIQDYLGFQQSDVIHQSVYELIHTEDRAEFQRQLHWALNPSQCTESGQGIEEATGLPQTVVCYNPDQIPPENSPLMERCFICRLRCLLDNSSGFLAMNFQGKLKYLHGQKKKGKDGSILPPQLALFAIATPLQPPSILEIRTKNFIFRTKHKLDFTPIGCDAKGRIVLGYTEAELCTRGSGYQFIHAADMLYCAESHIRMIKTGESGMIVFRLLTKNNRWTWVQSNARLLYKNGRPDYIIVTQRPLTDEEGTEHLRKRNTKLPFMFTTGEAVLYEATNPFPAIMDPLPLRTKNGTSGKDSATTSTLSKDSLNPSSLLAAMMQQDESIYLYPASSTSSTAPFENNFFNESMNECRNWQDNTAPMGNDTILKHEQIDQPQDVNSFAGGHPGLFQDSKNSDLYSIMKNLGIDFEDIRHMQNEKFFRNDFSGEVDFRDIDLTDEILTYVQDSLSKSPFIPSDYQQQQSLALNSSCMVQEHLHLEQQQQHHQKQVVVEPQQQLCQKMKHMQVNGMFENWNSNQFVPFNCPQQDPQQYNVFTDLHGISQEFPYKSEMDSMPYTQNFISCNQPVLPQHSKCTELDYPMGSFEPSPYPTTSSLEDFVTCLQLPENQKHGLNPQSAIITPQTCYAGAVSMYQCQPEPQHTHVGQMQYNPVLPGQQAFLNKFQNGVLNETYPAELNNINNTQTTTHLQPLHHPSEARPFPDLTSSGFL
CCAAT/enhancer-binding protein beta (Homo sapiens), sequence (P17676 whole entry, looked up): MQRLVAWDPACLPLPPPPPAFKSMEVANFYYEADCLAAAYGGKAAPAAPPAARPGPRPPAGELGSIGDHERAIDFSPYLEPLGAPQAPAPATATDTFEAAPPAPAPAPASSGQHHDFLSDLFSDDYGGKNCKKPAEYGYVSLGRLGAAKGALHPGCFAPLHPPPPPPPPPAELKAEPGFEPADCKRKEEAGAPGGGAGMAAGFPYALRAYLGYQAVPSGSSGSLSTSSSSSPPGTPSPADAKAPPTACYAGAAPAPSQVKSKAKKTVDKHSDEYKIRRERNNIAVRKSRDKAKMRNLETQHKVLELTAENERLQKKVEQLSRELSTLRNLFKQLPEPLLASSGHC

With `CCOP(=O)(NC(C)C)Oc1ccc(SC)c(C)c1` (stereo not given), the call in assay [1], in [3], in assay [4], in assay [5], in assay [6] and in [7] was inactive. The compound was called inactive in assay [8], in assay [9], in assay [10], in [11], in [12] and in assay [13]. Also, the result in assay [14], in assay [15], in [16] and in assay [18] was inactive. For the same compound, the AC50 – broadly, the concentration at which the activity in the assay is half-maximal – was 50.5 µM (active) in assay [2] and 14.2 µM (active) in assay [17].

In the case of `C#CC(C)(C)NC(=O)c1cc(Cl)cc(Cl)c1`, the call in [1], in assay [2], in assay [3], in assay [4], in [5] and in [6] was inactive. The outcome in assay [7], in [8], in assay [9], in [10], in [14] and in [15] was inactive. Further, the compound was called inactive in [17] and in assay [18]. The AC50 in assay [11] was 29 µM (active); in assay [12] it was 20.5 µM (active); in assay [13], 39.3 µM (active); in assay [16] it was 22.5 µM (active).

Consider `Nc1c(Cl)cc([N+](=O)[O-])cc1Cl`, for which the result in assay [1], in assay [2], in assay [3], in assay [4], in [5] and in [6] was inactive. Further, the outcome in assay [7], in assay [9], in assay [10], in assay [19], in [14] and in assay [15] was inactive. Further, the compound was called inactive in assay [17] and in [18]. Further, the concentration at half-maximal activity (AC50) in assay [11] is 35.1 µM (active); in assay [12] it was 73.8 µM (active); in assay [13], 50 µM (active); in [20], 75.2 µM (active); in [16], 36.1 µM (active).

Values taken from PubChem BioAssay (EPA / NIEHS).
